In PubChem BioAssay (NCATS):
“And” between values parts separate entries of the source, which are not always exact repeats. Equal values may be shown once. Records with an inconclusive call do not appear. The source made the active and inactive calls. Unless noted, the call rests on the fitted dose curve.

Tests used:
[1] = Cytotoxicity counterscreen for inhibitors of SARS-CoV-2 cell entry (AID 1645845); further: nearly all actives have a fitted effect of over 50% in size
How it was run: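 HEK293-ACE2 cells (Expi293F stably expressing human ACE2) seeded overnight, then compound for 1 h plus 48 h at 37C. Viability as ATP content by luminescence; normalized to wells with cells and media-only wells.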

[2] = Primary qHTS to identify inhibitors of SARS-CoV-2 cell entry (AID 1645846); settings: activity change, negative = inhibition: at 57.1 µM (top of the series) unless noted; further: nearly all actives have a fitted effect of over 45% in size; further: potency means the concentration at half of the fitted maximal effect
How it was run: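 Entry measured by luciferase signal 48 h after adding SARS-CoV-2-S pseudotyped MLV particles to HEK293-ACE2 cells preincubated 1 h with compounds. Normalisation: bald particles and spike particles.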

[3] = Primary qHTS for inhibitors of nuclear receptor binding SET domain protein 2 (NSD2) in an isogenic RCH-ACV NSD2 p.E1099K mutant (9B) (AID 1645876; active means well fitted curve in the direction sought with a large enough effect; an effect the other way counts as inactive or inconclusive; further: nearly all actives have a fitted effect of over 70% in size)
[4] = Primary qHTS for inhibitors of nuclear receptor binding SET domain protein 2 (NSD2) in an RCH-ACV wild type WT cells (2C) (AID 1645877; active means well fitted curve in the direction sought with a large enough effect; an effect the other way counts as inactive or inconclusive; further: potency means the concentration at half of the fitted maximal effect; nearly all actives have a fitted effect of over 70% in size)
Papain (Carica papaya) = Papain (Carica papaya) (UniProt P00784); test: Primary qHTS assay for inhibitors of the protease papain (AID 1645873; active means well fitted curve in the direction sought with a large enough effect; an effect the other way counts as inactive or inconclusive;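 further: papain turnover of Z-FR-AMC read as the AMC fluorescence gain over 10 min; on the % scale 0 is the no-effect control and ±100 the full control effect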)
Chain of Papain (Carica papaya) (P00784 whole entry, looked up): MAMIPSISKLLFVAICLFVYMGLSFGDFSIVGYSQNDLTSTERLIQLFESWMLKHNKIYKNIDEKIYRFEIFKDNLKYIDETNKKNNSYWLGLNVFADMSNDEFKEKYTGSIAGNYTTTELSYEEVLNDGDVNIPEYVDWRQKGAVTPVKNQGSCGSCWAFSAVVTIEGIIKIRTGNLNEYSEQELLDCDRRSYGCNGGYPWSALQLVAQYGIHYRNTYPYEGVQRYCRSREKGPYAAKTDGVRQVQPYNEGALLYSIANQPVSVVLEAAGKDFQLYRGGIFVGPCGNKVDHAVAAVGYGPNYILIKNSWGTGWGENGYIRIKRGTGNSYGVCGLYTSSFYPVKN

[5] = target: Catechol O-methyltransferase (Homo sapiens) (UniProt P21964); test: Confirmatory Screen for Target Class Profiling of Small Molecule Inhibitors of Methyltransferases (AID 1745852); settings: MTase-Glo luminescence, SAH detection, recombinant enzyme; measured here: COMT max response; stronger effect = lower value; on activity change, negative = inhibition: on the % scale 0 is the no-effect control and ±100 the full control effect
Chain of Catechol O-methyltransferase (Homo sapiens) (P21964 whole entry, looked up): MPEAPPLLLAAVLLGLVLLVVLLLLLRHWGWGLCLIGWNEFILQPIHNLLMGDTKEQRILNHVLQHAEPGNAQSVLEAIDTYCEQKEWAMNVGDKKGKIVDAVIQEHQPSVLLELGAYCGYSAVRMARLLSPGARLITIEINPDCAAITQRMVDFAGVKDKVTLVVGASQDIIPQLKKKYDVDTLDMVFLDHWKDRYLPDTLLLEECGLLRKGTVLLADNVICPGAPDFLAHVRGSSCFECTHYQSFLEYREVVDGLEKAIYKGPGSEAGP

[6] = target: Guanidinoacetate N-methyltransferase (Homo sapiens) (UniProt Q14353); test: as above; settings: MTase-Glo luminescence, SAH detection, recombinant enzyme; activity change, negative = inhibition: at 57.3 µM (top of the series)
[7] = target: Nicotinamide N-methyltransferase (Homo sapiens) (UniProt P40261); test: as above; settings: MTase-Glo luminescence, SAH detection, recombinant enzyme; measured here: NNMT max response; stronger effect = lower value
Chain of Nicotinamide N-methyltransferase (Homo sapiens) (P40261 whole entry, looked up): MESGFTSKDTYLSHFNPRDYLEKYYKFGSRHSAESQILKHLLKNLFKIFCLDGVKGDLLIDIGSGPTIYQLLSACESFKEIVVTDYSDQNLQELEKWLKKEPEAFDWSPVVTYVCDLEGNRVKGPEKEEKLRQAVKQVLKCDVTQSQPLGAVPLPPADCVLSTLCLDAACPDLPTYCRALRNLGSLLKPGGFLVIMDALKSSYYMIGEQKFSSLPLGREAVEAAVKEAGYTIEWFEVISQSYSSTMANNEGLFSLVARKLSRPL

[8] = target: Phenylethanolamine N-methyltransferase (Homo sapiens) (UniProt P11086); test: as above; settings: MTase-Glo luminescence, SAH detection, recombinant enzyme; measured here: PNMT max response; stronger effect = lower value
Chain of Phenylethanolamine N-methyltransferase (Homo sapiens) (P11086 whole entry, looked up): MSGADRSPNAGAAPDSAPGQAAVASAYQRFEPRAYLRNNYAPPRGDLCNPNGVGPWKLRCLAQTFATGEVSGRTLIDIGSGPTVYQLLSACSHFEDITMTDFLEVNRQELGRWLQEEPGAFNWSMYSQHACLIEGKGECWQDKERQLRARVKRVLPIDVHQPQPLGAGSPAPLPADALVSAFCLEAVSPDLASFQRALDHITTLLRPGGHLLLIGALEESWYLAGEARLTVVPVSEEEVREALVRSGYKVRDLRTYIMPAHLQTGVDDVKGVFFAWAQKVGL

c1ccc2c(CN3CCNCC3)cccc2c1
Potency [1]: inactive | activity change, negative = inhibition [2]: -23.2% | Potency [3]: inactive

CN1CCN(c2ccc([N+](=O)[O-])c3no[n+]([O-])c23)CC1
Potency [1]: inactive | activity change, negative = inhibition [2]: -23.8% | Potency [4]: 20.9 µM (active)

N#Cc1c(O)c2c(-c3ccc(-c4ccccc4O)cc3)csc2[nH]c1=O
Potency [1]: inactive | activity change, negative = inhibition [2]: 3.57%

COc1ncc(-c2ccc3nccc(-c4ccnnc4)c3c2)cc1NS(=O)(=O)c1ccc(F)cc1F
Potency [2]: 2.51 µM (active)

COc1ncnc(NS(=O)(=O)c2ccc(N)cc2)c1OC
Potency [1]: inactive | Potency [2]: inactive | activity change, negative = inhibition [2]: -2.62%

NC1CCc2cc(O)c(O)cc2C1 (centres undefined)
Potency (Papain (Carica papaya)): inactive | activity [5]: 149% | activity change, negative = inhibition [6]: 0.293% | activity [7]: -14.5% | activity [8]: -22.8%

COc1cc2nccc(Oc3ccc(NC(=O)Nc4cc(C)on4)c(Cl)c3)c2cc1OC
Potency [2]: 14.1 µM (active)

CC(C)C[C@H](NC(=O)CNC(=O)c1cc(Cl)ccc1Cl)B(O)O
activity change, negative = inhibition [2]: -97.2% and -98.8%
